In PubChem BioAssay (Tox21):
Results filed as inconclusive are left out. More than one record can exist for a structure, and the calls need not agree. Calls of active or inactive are those of the source. Unless noted, calls come from the whole dose curve; as a rule, active = well fitted curve in the direction sought with a large enough effect in the repeat runs; inconclusive = weak or mixed curves; inactive = no such curve, though single readings can be large; an effect the other way counts as inactive or inconclusive.

Tests used:
[1] = qHTS assay to identify small molecule antagonists of the glucocorticoid receptor (GR) signaling pathway - cell viability counter screen (AID 720693); note: nearly all actives have a fitted effect of over 55% in size
[2] = qHTS assay for identifying genotoxic compounds that show differential cytotoxicity against isogenic chicken DT40 cell lines with known DNA damage response pathways - wild type cell line (AID 743012); note: nearly all actives have a fitted effect of over 60% in size; note: potency is the fitted concentration of half-maximal effect
In short: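 Using parental DT40 (300 cells/well), compounds delivered in DMSO incubate 40 h at 37 C/5% CO2. CellTiter-Glo reagent then stands 30 min at room temperature, and luminescence gives cell viability.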

[3] = qHTS assay for identifying genotoxic compounds that show differential cytotoxicity against isogenic chicken DT40 cell lines with known DNA damage response pathways - Rev3 mutant cell line (AID 743014); note: nearly all actives have a fitted effect of over 55% in size; note: potency is the fitted concentration of half-maximal effect
[4] = qHTS assay for identifying genotoxic compounds that show differential cytotoxicity against isogenic chicken DT40 cell lines with known DNA damage response pathways - Rad54/Ku70 mutant cell line (AID 743015); note: nearly all actives have a fitted effect of over 60% in size; note: potency is the fitted concentration of half-maximal effect
[5] = qHTS assay to identify small molecule antagonists of the androgen receptor (AR) signaling pathway using the MDA cell line - cell viability counter screen (AID 743041; note: nearly all actives have a fitted effect of over 45% in size; note: potency is the fitted concentration of half-maximal effect)
In short: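 Cells were plated at 3,000 per well and left 5 h. Compounds in DMSO were then pinned in, followed by R1881. After 16 h at 37C, CellTiter-Fluor fluorescence gave viability.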

[6] = qHTS assay to identify small molecule antagonists of the androgen receptor (AR) signaling pathway - cell viability counter screen (AID 743033; note: nearly all actives have a fitted effect of over 45% in size)
[7] = target: Androgen receptor (Homo sapiens) (UniProt P10275); assay: qHTS assay to identify small molecule antagonists of the androgen receptor (AR) signaling pathway (AID 743035; active = well fitted inhibition curve with a large enough effect in the signal ratio in the repeat runs, not every such curve was filed as active; the % refers to the signal ratio)
Chain of Androgen receptor (Homo sapiens) (P10275 whole entry, looked up): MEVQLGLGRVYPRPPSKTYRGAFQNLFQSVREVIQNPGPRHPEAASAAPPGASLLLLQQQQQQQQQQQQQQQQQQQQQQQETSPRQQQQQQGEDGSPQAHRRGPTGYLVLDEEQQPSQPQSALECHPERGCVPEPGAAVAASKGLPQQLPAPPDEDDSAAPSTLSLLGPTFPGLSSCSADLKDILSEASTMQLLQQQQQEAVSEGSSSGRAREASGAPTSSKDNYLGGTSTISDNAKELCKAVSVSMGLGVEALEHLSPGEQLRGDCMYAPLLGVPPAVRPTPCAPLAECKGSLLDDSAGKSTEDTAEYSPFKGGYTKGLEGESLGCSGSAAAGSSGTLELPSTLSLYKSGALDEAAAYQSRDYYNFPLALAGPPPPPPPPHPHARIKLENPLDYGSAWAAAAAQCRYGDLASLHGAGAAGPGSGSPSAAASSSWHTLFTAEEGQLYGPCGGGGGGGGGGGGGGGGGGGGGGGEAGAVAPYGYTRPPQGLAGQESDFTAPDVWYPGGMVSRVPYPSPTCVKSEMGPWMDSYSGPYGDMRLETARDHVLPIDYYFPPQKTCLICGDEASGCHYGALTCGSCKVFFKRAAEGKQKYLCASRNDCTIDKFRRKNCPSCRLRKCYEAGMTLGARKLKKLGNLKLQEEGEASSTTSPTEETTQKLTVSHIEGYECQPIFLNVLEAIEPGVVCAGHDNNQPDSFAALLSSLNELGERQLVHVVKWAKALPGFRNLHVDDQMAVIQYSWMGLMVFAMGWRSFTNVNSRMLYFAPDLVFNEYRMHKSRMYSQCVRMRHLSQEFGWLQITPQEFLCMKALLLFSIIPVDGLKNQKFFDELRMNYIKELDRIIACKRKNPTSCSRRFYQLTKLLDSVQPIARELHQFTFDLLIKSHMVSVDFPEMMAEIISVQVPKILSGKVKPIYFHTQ
In short: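 Using qHTS, AR-UAS-bla GripTite HEK293 cells received compound, then R1881, and were cultured 16 h at 37C/5% CO2 before a 2 h room-temperature LiveBLAzer B/G FRET substrate step and fluorescence measurement.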

[8] = target: Androgen receptor (Homo sapiens) (UniProt P10275); assay: qHTS assay to identify small molecule agonists of the androgen receptor (AR) signaling pathway (AID 743036; active = well fitted activation curve with a large enough effect in the signal ratio in the repeat runs, with a control signal flat, not every such curve was filed as active; the % refers to the signal ratio)
In short: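 Fluorescence from a beta-lactamase FRET substrate served as read-out in AR-UAS-bla GripTite HEK293 cells. Cells were treated with DMSO-dissolved compounds for 16 h at 37C, then with LiveBLAzer B/G substrate for 2 h at room temperature.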

[9] = target: Androgen receptor (Homo sapiens) (UniProt P10275); assay: qHTS assay to identify small molecule agonists of the androgen receptor (AR) signaling pathway using the MDA cell line (AID 743040; note: nearly all actives have a fitted effect of over 20% in size)
In short: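 Cells plated, 5 h at 37C/0% CO2; compound or DMSO pinned; 16 h at 37C; ONE-Glo added; luminescence measured after 30 min at room temperature. Reporter line: MDA-kb2 with MMTV-luciferase responsive to AR and GR.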

[10] = target: Androgen receptor (Homo sapiens) (UniProt P10275); assay: qHTS assay to identify small molecule antagonists of the androgen receptor (AR) signaling pathway using the MDA cell line (AID 743042; note: nearly all actives have a fitted effect of over 55% in size)
In short: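 Antagonist mode: compounds plus R1881 agonist added to MDA-kb2 AR-luc cells, incubated 16 h at 37C. Luciferase reporter luminescence quantified, with multiplexed CellTiter-Fluor readout for cell viability.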
% is set by controls: 0 for no effect and ±100 for the full control effect.

CC(=O)CCCCn1c(=O)c2c(ncn2C)n(C)c1=O
inactive: outcome [1] | Potency [2] | Potency [3] | Potency [4] | Potency [5]

CCCCCCCCOS(=O)(=O)O
inactive: outcome [1] | Potency [2] | Potency [3] | Potency [4] | Potency [6] | Potency [5]

CCCCC(CC)COCCO (stereo unspecified)
inactive: outcome [1] | Potency [2] | Potency [3] | Potency [4] | Potency [6] | Potency [5]

CC(C)CC(C)CC(C)CC(C)COC(=O)c1ccccc1C(=O)OCC(C)CC(C)CC(C)CC(C)C (stereo unspecified)
inactive: outcome [1] | Potency [2] | Potency [6] | Potency [5]
active: Potency [3] 25.3 µM

CC(=O)Nc1ccc(S(=O)(=O)Cl)cc1
inactive: outcome [1] | Potency [2] | Potency [3] | Potency [4] | Potency [6] | Potency [5]

CCOc1cc(NC(C)=O)ccc1C(=O)OC
inactive: outcome [1] | Potency [2] | Potency [3] | Potency [4] | Potency [6] | Potency [5]

CCC(C=O)CC
inactive: outcome [1] | Potency [2] | Potency [3] | Potency [4] | Potency [6] | Potency [5]

CCCCCCCCCCCCCC
inactive: outcome [1] | Potency [2] | Potency [3] | Potency [4] | Potency [5]

CC(=O)Nc1cccc(C)c1
inactive: outcome [1] | Potency [2] | Potency [3] | Potency [4] | Potency [6] | Potency [5]

CCCCNC1CC(C)(C)NC(C)(C)C1
active: Potency [3] 48.6 µM
inactive: outcome [1] | Potency [2] | Potency [6] | Potency [5]

COc1ccc(C2CNC(=O)C2)cc1OC1CCCC1 (stereo unspecified)
inactive: outcome [1] | Potency [2] | Potency [3] | Potency [4] | Potency [6] | Potency [5]

Nc1cccc(O)c1
inactive: outcome [1] | Potency [2] | Potency [3] | Potency [6] | Potency [5]

COC(=O)C1CC(=O)C(C(=O)OC)CC1=O (stereo unspecified)
inactive: viability change, negative = cytotoxic [1] -6.7% [at 7.04 µM] | activity change, negative = cytotoxicity [2] -1.23% [at 8.52 µM] | activity, negative = cytotoxicity [3] 6.72% [at 8.53 µM] | activity change, negative = cytotoxicity [4] -1.14% [at 8.55 µM] | activity change, negative = cytotoxicity [6] -11.9% [at 7.04 µM] | viability change, negative = cytotoxic [5] 6.75% [at 8.47 µM]

O=P(O)(O)OP(=O)(O)O
inactive: outcome [1] | Potency [2] | Potency [3] | Potency [6] | Potency [5]
11.9 µM (active) and inactive: Potency [4]

CCCCCOC(=O)CCC
inactive: outcome [1] | Potency [2] | Potency [3] | Potency [4] | Potency [6] | Potency [5]

CC(C)N(c1ccccc1)C(C)C
inactive: outcome [1] | Potency [2] | Potency [3] | Potency [4] | Potency [6] | Potency [5]

Cc1nc2n(c(=O)c1CCN1CCC(c3noc4cc(F)ccc34)CC1)CCC[C@H]2O
inactive: outcome [1] | Potency [2] | Potency [3] | Potency [4] | Potency [6] | Potency [5]

Cc1ccc2c(c1)OCC(=O)CO2
inactive: outcome [1] | Potency [2] | Potency [3] | Potency [4] | Potency [6] | Potency [5]

CC(=O)Nc1ccc(S(=O)(=O)Nc2ccc([N+](=O)[O-])cc2)cc1
inactive: outcome [1] | Potency [2] | Potency [3] | Potency [4] | Potency [5]

COc1cc(C(=S)N2CCOCC2)cc(OC)c1OC
inactive: outcome [1] | Potency [2] | Potency [4] | Potency [6] | Potency [5]

CCOC(=O)CC(=O)c1ccccc1
inactive: outcome [1] | Potency [2] | Potency [4] | Potency [6] | Potency [5]

C=C(C)C(=O)OCCNC(C)(C)C
inactive: outcome [1] | Potency [2] | Potency [4] | Potency [6] | Potency [5]

CCO[Si](CCCS)(OCC)OCC
inactive: outcome [1] | Potency [2] | Potency [4] | Potency [6] | Potency [5]

CC1=CCC(C(C)C)=CC1
inactive: outcome [1] | Potency [3] | Potency [4] | Potency [6] | Potency [5]

COc1cc(N)ccc1C
inactive: outcome [1] | Potency [2] | Potency [4] | Potency [6] | Potency [5]

CCC(C)(CCC(C)C)C(=O)O (stereo unspecified)
inactive: outcome [1] | Potency [2] | Potency [4] | Potency [6] | Potency [5]

C=C1CC/C=C(\C)CC[C@@H]2[C@@H]1CC2(C)C
inactive: outcome [1] | Potency [2] | Potency [4] | Potency [6] | Potency [5]

CC(N)C(=O)OC(C)(C)Cc1ccc(Cl)cc1 (stereo unspecified)
active: Potency [2] 21.1 µM
inactive: outcome [1] | Potency [6] | Potency [5]

CCCCN
inactive: outcome [1] | Potency [2] | Potency [4] | Potency [5]

CC(CC=O)CCCC(C)(C)O (stereo unspecified)
inactive: outcome [1] | Potency [2] | Potency [4] | Potency [6] | Potency [7] | outcome [8] | outcome [9] | Potency [5] | Potency [10]

CC(COC(C)(C)C)OCCCO (stereo unspecified)
inactive: outcome [1] | Potency [2] | Potency [4] | Potency [6] | Potency [5]

Cc1ccccc1N=O
inactive: outcome [1] | Potency [2] | Potency [4] | Potency [6] | Potency [5]

COC(=O)CCCCCCCC(=O)OC
inactive: outcome [1] | Potency [3] | Potency [4] | Potency [6] | Potency [5]

COP(=O)(OC)OC(c1ccc(Cl)cc1)P(=O)(OC)OC (stereo unspecified)
inactive: outcome [1] | Potency [2] | Potency [4] | Potency [6] | Potency [5]

O=Cc1ccc(Cl)c(Cl)c1
inactive: outcome [1] | Potency [2] | Potency [4] | Potency [6] | Potency [5]

CCCC/C=C\CCCCCCCCCC=O
inactive: outcome [1] | Potency [3] | Potency [4] | Potency [6] | Potency [5]

NCCN1CCOCC1
inactive: outcome [1] | Potency [2] | Potency [4] | Potency [6] | Potency [5]

COc1ccc2c(c1OC)C(=O)O[C@@H]2[C@H]1c2c(cc3c(c2OC)OCO3)CCN1C
inactive: outcome [1] | Potency [2] | Potency [4] | Potency [6] | Potency [5]

CCCCOCCOC(=O)COc1nc(Cl)c(Cl)cc1Cl
inactive: outcome [1] | Potency [2] | Potency [4] | Potency [6] | Potency [5]

N[C@@H](CCC(=O)Nc1ccc([N+](=O)[O-])cc1)C(=O)O
inactive: outcome [1] | Potency [3] | Potency [4] | Potency [6] | Potency [7] | outcome [8] | outcome [9] | Potency [10]

CC(CN)CC(C)(C)CCN (stereo unspecified)
inactive: outcome [1] | Potency [6]
active: Potency [2] 44.4 µM | Potency [4] 44.4 µM | Potency [5] 6.27 µM

CCOC(=O)[C@H](CCc1ccccc1)N[C@@H](C)C(=O)N1C(=O)N(C)C[C@H]1C(=O)O
inactive: outcome [1] | Potency [2] | Potency [4] | Potency [6] | Potency [5]

CCCCOC(=O)c1ccccc1
inactive: outcome [1] | Potency [2] | Potency [4] | Potency [6] | Potency [7] | outcome [9] | Potency [5] | Potency [10]
